Screening results deposited in PubChem by Broad Institute.
Shown is part of a subset that was picked to be rich in hits.
C diff growth – inhibitors of Clostridium difficile growth. Clostridium difficile clinical isolate growth, OD600, 24 h; stronger effect = lower value. growth activity, negative = inhibition, % at 16 µg/mL (by protocol). 86,000 compounds, 0.25% hits;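 active means mean growth activity at or below -80% and every replicate also at or below -80%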
A number is an active result; n = inactive; ! = not active in a repeat.

SMILES	C diff growth
COc1ccc2c3c([nH]c2c1)[C@@H](CO)N(C(=O)Nc1ccc(F)cc1)CC31CN(S(=O)(=O)c2cccs2)C1	-94.7
Cc1ccccc1-c1ccc(C2[C@@H]3CN(C(=O)Cc4ccccc4)C[C@H]2N3)cc1 (stereo partly specified)	n
COc1cccc(-c2ccc(C3[C@@H]4CN(C(=O)C5CCCC5)C[C@H]3N4)cc2)c1 (stereo partly specified)	n
COc1cccc(S(=O)(=O)N2C[C@@H]3N[C@H](C2)C3c2ccc(-c3cccc(C)c3)cc2)c1 (stereo partly specified)	-94!
COc1cccc(CN2C[C@@H]3N[C@H](C2)C3c2ccc(-c3cccc(C#N)c3)cc2)c1 (stereo partly specified)	n
C[C@@H]1CCCCO[C@H](CN(C)CC2CCCCC2)[C@H](C)CN([C@@H](C)CO)C(=O)c2cc(NC(=O)CCCCCC(=O)Nc3ccccc3N)ccc2O1	n
C[C@@H]1CN([C@H](C)CO)C(=O)c2cc(NC(=O)Nc3ccc(C(F)(F)F)cc3)ccc2O[C@@H](C)CCCCO[C@@H]1CN(C)Cc1ccc2c(c1)OCO2	n
CC=Cc1ccc2n(c1=O)C[C@@H]1[C@@H](CO)[C@H](C(=O)NCc3ccc(F)cc3)[C@H]2N1S(C)(=O)=O (mixture of isomers)	n
COc1cccc(CN2C[C@@H]3N[C@H](C2)C3c2ccc(-c3ccncc3)cc2)c1 (stereo partly specified)	n
Cc1cccc(S(=O)(=O)N2C[C@@H]3N[C@H](C2)C3c2ccc(-c3cccnc3)cc2)c1 (stereo partly specified)	n
CO[C@H]1CN(C)C(=O)c2cc(NC(=O)Nc3ccc(Cl)cc3)ccc2OC[C@@H](C)NC[C@@H]1C	n
C[C@@H]1CN([C@H](C)CO)C(=O)c2cc(NC(=O)Cc3ccccc3)ccc2O[C@@H](C)CCCCO[C@H]1CN(C)Cc1ccc(C(=O)O)cc1	n
CC(=O)N(C)C[C@H]1Oc2ncc(-c3cccc(C#N)c3)cc2C(=O)N([C@H](C)CO)C[C@@H]1C	n
Cc1ccccc1-c1ccc(C2[C@@H]3CN(S(=O)(=O)Cc4ccccc4)C[C@H]2N3)cc1 (stereo partly specified)	n
CN1CCN(C(=O)C[C@H]2CC[C@H]3[C@@H](COc4ccc(NC(=O)c5ccc(F)c(F)c5)cc4C(=O)N3C)O2)CC1	n
C[C@H]1CN([C@@H](C)CO)C(=O)c2cc(NC(=O)Nc3ccc4c(c3)OCO4)ccc2O[C@H]1CN(C)Cc1ccc(Oc2ccccc2)cc1	n
O=C(C[C@H]1CC[C@H](NC(=O)C2CCOCC2)[C@@H](CO)O1)Nc1ccccc1	n
O=C(NC1CCCCC1)N1CC(=O)N2[C@H](C1)[C@@H](c1ccc(/C=C/c3ccccc3)cc1)[C@@H]2CO	n
O=C(c1cnccn1)N1C[C@@H]2[C@H](c3ccccc31)[C@H](CO)N2Cc1ccccc1Cl	n
C[C@@H]1CCCCO[C@H](CN(C)S(=O)(=O)c2cccs2)[C@@H](C)CN([C@H](C)CO)C(=O)c2cc(NC(=O)Cc3ccccc3)ccc2O1	n
COc1ccc(CN(C)C[C@H]2OCCCC[C@H](C)Oc3ccc(NC(=O)Nc4cccc5ccccc45)cc3C(=O)N([C@@H](C)CO)C[C@H]2C)cc1	n
C[C@@H]1CN([C@@H](C)CO)C(=O)c2c(c3ccccc3n2C)-c2ccccc2CO[C@H]1CN(C)C(=O)Nc1cccc(Cl)c1Cl	n
C[C@H](CO)N1C[C@H](C)[C@H](CN(C)Cc2ccc(O)cc2)OCc2ccccc2-c2c(n(C)c3ccccc23)C1=O	n
Fc1cccc(CN2C[C@@H]3N[C@H](C2)C3c2ccc(-c3ccccc3)cc2)c1 (stereo partly specified)	-99
COc1ccc(CN(C)C[C@@H]2OCCCC[C@H](C)Oc3ccc(NC(=O)Nc4cccc5ccccc45)cc3C(=O)N([C@H](C)CO)C[C@H]2C)cc1	-94
SMILES	C diff growth
COc1cc(CN2C[C@@H]3N[C@H](C2)C3c2ccc(-c3cccc(OC)c3)cc2)cc(OC)c1 (stereo partly specified)	n
O=C(C[C@H]1CC[C@H]2[C@@H](COC[C@H](O)CN2CC2CCCC2)O1)NCc1ccc(Cl)cc1	n
Fc1cccc(-c2ccc(C3[C@@H]4CN(Cc5ccccc5F)C[C@H]3N4)cc2)c1 (stereo partly specified)	-101
COc1cccc(-c2ccc(C3[C@@H]4CN(Cc5ccccn5)C[C@H]3N4)cc2)c1 (stereo partly specified)	n
C[C@H](CO)N1C[C@H](C)[C@H](CN(C)S(=O)(=O)c2ccccc2)Oc2ncc(C#CC3CCCCC3)cc2C1=O	n
N#Cc1ccc(-c2ccc(C3[C@@H]4CN(Cc5ccccc5F)C[C@H]3N4)cc2)cc1 (stereo partly specified)	n
C[C@@H]1CN([C@H](C)CO)S(=O)(=O)c2ccc(/C=C/c3ccccc3)cc2O[C@H]1CN(C)Cc1ccc(C(=O)O)cc1	-98.1
O=C(Cc1ccncc1)N1C[C@@H]2N[C@H](C1)C2c1ccc(-c2cccc(F)c2)cc1 (stereo partly specified)	n
COc1ccc2c3c([nH]c2c1)[C@H](CO)N(C(=O)Nc1ccc(F)cc1)CC31CN(S(=O)(=O)c2ccccc2)C1	n
CCCC(=O)Nc1ccc2c(c1)OC[C@@H](C)N(CCC)C[C@H](C)[C@@H](OC)CN(C)C2=O	n
CN(C)C(=O)C[C@@H]1C[C@H]2c3cc(NC(=O)c4cccnc4)ccc3O[C@H]2[C@H](CO)O1	n
COC(=O)C[C@@H]1CC[C@@H]2[C@H](COc3ccc(NC(=O)c4ccc(F)c(F)c4)cc3C(=O)N2C)O1	n
CO[C@H]1CN(C)C(=O)c2cc(NC(=O)Nc3ccccc3)ccc2OC[C@H](C)NC[C@H]1C	n
COc1ccc(S(=O)(=O)N(C)C[C@H]2OCCCC[C@H](C)Oc3ccc(NC(=O)NC(C)C)cc3C(=O)N([C@@H](C)CO)C[C@@H]2C)cc1	n
CC(=O)N1[C@H](CNC(=O)C2CC2)[C@H](c2ccc(-c3ccccc3)cc2)[C@@H]1CO	n
CO[C@@H]1CN(C)C(=O)c2cc(NC(=O)Nc3ccc(Cl)cc3)ccc2OC[C@H](C)NC[C@@H]1C	n
COc1ccc(-c2ccc(C3[C@@H]4CN(S(=O)(=O)c5cccc(C)c5)C[C@H]3N4)cc2)cc1 (stereo partly specified)	n
COc1cc(CN2C[C@@H]3N[C@H](C2)C3c2ccc(-c3ccccc3C)cc2)cc(OC)c1 (stereo partly specified)	-99
CC(C)C#Cc1ccc2c(c1)O[C@@H](CN(C)C(=O)C1CC1)[C@H](C)CN([C@@H](C)CO)S2(=O)=O	n
COc1cccc(-c2ccc(C3[C@@H]4CN(Cc5cccc(F)c5)C[C@H]3N4)cc2)c1 (stereo partly specified)	-99
COc1ccc(-c2ccc(C3[C@@H]4CN(Cc5ccccn5)C[C@H]3N4)cc2)cc1 (stereo partly specified)	n
COc1cc(CN2CC3(CCN(S(=O)(=O)c4cccs4)CC3)c3c(n(C)c4cc(OC)ccc34)[C@@H]2CO)cc(OC)c1	n
